# Measured values as given in PubChem BioAssay (Tox21).
# A number with no mark means an inactive call. Entries that show only a call come without a potency. The source made the active and inactive calls. Unless noted, calls come from the whole dose curve; as a rule, active = well fitted curve in the direction sought with a large enough effect in the repeat runs; inconclusive = weak or mixed curves; inactive = no such curve, though single readings can be large; an effect the other way counts as inactive or inconclusive.
# Experiments:
# [1] = qHTS assay to identify small molecule antagonists of the thyroid receptor (TR) signaling pathway - cell viability counter screen (AID 743064); note: nearly all actives have a fitted effect of over 50% in size; note: potency is the fitted concentration of half-maximal effect
# How it was run: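 Same-well viability check: GH3.TRE-Luc cells stimulated with 1 nM T3 alongside test compound for 23.5 h, followed by CellTiter-Fluor fluorescence.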
# [2] = target: Estrogen receptor (Homo sapiens) (UniProt P03372); assay: qHTS assay to identify small molecule antagonists of the estrogen receptor alpha (ER-alpha) signaling pathway (AID 743069; active = well fitted curve in the direction sought with a large enough effect in the signal ratio in the repeat runs, not every such curve was filed as active; inconclusive = weak or mixed curves, or effect the other way; inactive = no such curve, though single readings can be large or run the other way; the % refers to the signal ratio; note: potency is the fitted concentration of half-maximal effect)
# Estrogen receptor (Homo sapiens), sequence (P03372 whole entry, looked up): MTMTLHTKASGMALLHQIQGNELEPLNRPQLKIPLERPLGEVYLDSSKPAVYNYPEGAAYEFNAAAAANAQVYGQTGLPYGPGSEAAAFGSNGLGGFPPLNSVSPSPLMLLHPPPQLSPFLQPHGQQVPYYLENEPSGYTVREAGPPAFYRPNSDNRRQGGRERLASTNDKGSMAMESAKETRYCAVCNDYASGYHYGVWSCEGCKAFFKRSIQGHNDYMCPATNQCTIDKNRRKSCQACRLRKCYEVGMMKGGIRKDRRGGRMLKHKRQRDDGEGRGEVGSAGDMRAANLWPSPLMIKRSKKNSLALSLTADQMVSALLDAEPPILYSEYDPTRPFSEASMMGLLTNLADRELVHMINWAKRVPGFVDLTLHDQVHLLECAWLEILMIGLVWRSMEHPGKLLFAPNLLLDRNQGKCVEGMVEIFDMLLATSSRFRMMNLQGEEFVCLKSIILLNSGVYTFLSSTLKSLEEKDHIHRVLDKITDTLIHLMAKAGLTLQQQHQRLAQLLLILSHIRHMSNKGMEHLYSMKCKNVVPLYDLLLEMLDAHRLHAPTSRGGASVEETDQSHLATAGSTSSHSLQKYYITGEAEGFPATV
# How it was run: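 ER-alpha-UAS-bla GripTite HEK293 line; 2% charcoal-stripped FBS overnight; plated, 4 hr 37C/5% CO2; cpd in DMSO + 17beta-estradiol, 18 hr 37C; LiveBLAzer B/G FRET substrate 2 hr RT; fluorescence intensity.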
# [3] = target: Estrogen receptor (Homo sapiens) (UniProt P03372); assay: qHTS assay to identify small molecule agonists of the estrogen receptor alpha (ER-alpha) signaling pathway (AID 743075; calls by dose curve;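 note: HEK293 GripTite cells with ER-alpha and UAS-driven beta-lactamase reporter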; note: potency is the fitted concentration of half-maximal effect)
# [4] = target: Estrogen receptor (Homo sapiens) (UniProt P03372); assay: qHTS assay to identify small molecule agonists of the estrogen receptor alpha (ER-alpha) signaling pathway using the BG1 cell line (AID 743079); conditions: BG1Luc4E2 cells, ERE-luciferase agonist, 22 h; activation: at 70.3 µM (top of the series); note: nearly all actives have a fitted effect of over 20% in size; note: potency is the fitted concentration of half-maximal effect
# [5] = qHTS assay to identify small molecule antagonists of the estrogen receptor alpha (ER-alpha) signaling pathway using the BG1 cell line (AID 743080; calls by dose curve;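 note: BG1 cells stimulated with 17beta-estradiol alongside compound; nearly all actives have a fitted effect of over 25% in size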; note: potency is the fitted concentration of half-maximal effect)
# How it was run: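 Luciferase inhibition measured with ONE-Glo after 30 min at RT in BG1Luc4E2 cells given test compounds and 17beta-estradiol for 21.5 h at 37 C; CellTiter-Fluor viability read in the same wells beforehand.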
# [6] = qHTS assay to identify small molecule antagonists of the estrogen receptor alpha (ER-alpha) signaling pathway using the BG1 cell line - cell viability counter screen (AID 743081);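 note: compound given together with 17beta-estradiol as the ER stimulus; nearly all actives have a fitted effect of over 45% in size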
# [7] = target: Aromatase (Homo sapiens) (UniProt P11511); assay: qHTS assay to identify aromatase inhibitors (AID 743083); note: nearly all actives have a fitted effect of over 55% in size; note: potency is the fitted concentration of half-maximal effect
# Aromatase (Homo sapiens), sequence (P11511 whole entry, looked up): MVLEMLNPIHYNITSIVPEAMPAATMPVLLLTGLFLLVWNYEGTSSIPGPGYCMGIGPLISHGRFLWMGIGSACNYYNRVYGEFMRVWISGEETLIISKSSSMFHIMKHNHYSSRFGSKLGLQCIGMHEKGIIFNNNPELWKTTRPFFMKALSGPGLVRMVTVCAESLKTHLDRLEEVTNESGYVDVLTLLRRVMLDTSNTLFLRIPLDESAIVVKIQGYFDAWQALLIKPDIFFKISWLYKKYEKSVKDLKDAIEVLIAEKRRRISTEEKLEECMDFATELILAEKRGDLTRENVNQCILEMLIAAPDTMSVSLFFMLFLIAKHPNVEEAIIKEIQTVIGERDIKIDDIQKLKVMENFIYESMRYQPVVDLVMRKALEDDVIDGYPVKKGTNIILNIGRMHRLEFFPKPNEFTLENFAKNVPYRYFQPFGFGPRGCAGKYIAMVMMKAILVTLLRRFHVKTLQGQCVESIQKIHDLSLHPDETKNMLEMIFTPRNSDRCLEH
# [8] = qHTS assay to identify aromatase inhibitors - cell viability counter screen (AID 743084);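 note: cells stimulated with testosterone during compound exposure; nearly all actives have a fitted effect of over 55% in size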; note: potency is the fitted concentration of half-maximal effect
# [9] = target: Aryl hydrocarbon receptor (Homo sapiens) (UniProt P35869); assay: qHTS assay to identify small molecule that activate the aryl hydrocarbon receptor (AhR) signaling pathway (AID 743085);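 note: HG2L7.5c1 human HepG2 liver cells with stably integrated DRE-driven firefly reporter; nearly all actives have a fitted effect of over 15% in size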
# Aryl hydrocarbon receptor (Homo sapiens), sequence (P35869 whole entry, looked up): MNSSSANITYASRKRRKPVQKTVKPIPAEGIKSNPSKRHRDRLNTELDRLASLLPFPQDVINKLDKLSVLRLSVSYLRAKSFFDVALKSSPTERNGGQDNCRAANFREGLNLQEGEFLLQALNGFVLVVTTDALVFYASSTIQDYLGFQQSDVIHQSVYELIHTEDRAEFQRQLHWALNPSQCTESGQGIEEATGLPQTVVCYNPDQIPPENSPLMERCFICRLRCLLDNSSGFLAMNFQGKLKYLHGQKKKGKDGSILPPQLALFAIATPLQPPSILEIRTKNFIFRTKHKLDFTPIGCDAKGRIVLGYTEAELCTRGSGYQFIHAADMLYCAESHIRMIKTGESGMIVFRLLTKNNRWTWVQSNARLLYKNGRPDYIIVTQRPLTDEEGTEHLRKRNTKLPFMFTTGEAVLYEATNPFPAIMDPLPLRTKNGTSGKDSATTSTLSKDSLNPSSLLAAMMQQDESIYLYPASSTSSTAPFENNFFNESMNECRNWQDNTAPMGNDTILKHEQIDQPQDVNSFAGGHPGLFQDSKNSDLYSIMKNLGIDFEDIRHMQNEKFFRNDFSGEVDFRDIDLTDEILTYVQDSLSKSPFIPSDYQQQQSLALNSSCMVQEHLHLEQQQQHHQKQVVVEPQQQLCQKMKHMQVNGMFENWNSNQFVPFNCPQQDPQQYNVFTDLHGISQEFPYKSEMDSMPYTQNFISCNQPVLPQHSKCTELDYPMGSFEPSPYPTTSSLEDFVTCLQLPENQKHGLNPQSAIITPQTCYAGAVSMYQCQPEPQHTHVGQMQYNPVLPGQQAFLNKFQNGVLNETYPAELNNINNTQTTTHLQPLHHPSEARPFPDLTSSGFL
# How it was run: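 Reporter assay in engineered HepG2 line HG2L7.5c1, whose plasmid carries twenty dioxin responsive elements upstream of firefly luciferase. Treatment lasted 24 h at 37C; ONE-Glo luminescence gauged induction.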
# [10] = qHTS assay to identify small molecule that activate the aryl hydrocarbon receptor (AhR) signaling pathway - cell viability counter screen (AID 743086); note: nearly all actives have a fitted effect of over 45% in size; note: potency is the fitted concentration of half-maximal effect
# How it was run: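 Cytotoxicity counter screen: CellTiter-Fluor signal (30 min, 37 C) in 4000 HepG2 cells/well carrying the DRE-luciferase reporter, following 24 h compound exposure at 37 C.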
# [11] = target: Peroxisome proliferator-activated receptor gamma (Homo sapiens) (UniProt P37231); assay: qHTS assay to identify small molecule agonists of the peroxisome proliferator-activated receptor gamma (PPARg) signaling pathway (AID 743094; active = well fitted activation curve with a large enough effect in the signal ratio in the repeat runs, not every such curve was filed as active; inconclusive = weak or mixed curves, or effect the other way; inactive = no such curve, though single readings can be large or run the other way; the % refers to the signal ratio)
# Peroxisome proliferator-activated receptor gamma (Homo sapiens), sequence (P37231 whole entry, looked up): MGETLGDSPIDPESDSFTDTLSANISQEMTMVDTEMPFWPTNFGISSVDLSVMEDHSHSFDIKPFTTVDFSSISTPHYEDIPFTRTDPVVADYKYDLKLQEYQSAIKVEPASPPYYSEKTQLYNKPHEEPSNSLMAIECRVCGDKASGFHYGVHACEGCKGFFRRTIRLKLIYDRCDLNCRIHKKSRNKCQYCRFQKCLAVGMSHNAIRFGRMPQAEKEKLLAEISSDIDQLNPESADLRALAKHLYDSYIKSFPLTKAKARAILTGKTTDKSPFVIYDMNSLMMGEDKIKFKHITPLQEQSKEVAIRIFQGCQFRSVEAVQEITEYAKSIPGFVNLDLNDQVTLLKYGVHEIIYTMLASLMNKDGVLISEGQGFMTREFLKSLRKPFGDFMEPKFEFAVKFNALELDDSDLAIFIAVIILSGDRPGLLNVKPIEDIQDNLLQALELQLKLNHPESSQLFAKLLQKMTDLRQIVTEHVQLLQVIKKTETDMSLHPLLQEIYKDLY
# How it was run: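 Stably transfected HEK293H cells (GeneBLAzer PPARg UAS-bla) were incubated with test substances for 17 h at 37C after a 5 h pre-incubation; beta-lactamase activity was then detected by FRET substrate fluorescence.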
# [12] = qHTS assay to identify small molecule phospholipidosis (PLD) inducers (AID 1259344; active = well fitted curve in the direction sought with a large enough effect; inconclusive = small, poorly fitted or top-dose-only effect, or another doubt; inactive = no such curve, though single readings can be large; an effect the other way counts as inactive or inconclusive)
# How it was run: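 Phospholipidosis is scored by imaging LipidTOX-stained pits in HepG2 cells exposed to compound for 24 h at 37 C; pit counts and integrated intensities per well and per cell serve as outputs.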
# [13] = target: Nuclear receptor subfamily 1 group I member 2 (Rattus norvegicus) (UniProt Q9R1A7); assay: Rat pregnane X receptor (rPXR) activation by small molecules, qHTS assay (AID 1346983); conditions: rPXR luciferase reporter cells, One-Glo luminescence, 24 h; max activation: hits give high values; note: nearly all actives have a fitted effect of over 20% in size
# Nuclear receptor subfamily 1 group I member 2 (Rattus norvegicus), sequence (Q9R1A7 whole entry, looked up): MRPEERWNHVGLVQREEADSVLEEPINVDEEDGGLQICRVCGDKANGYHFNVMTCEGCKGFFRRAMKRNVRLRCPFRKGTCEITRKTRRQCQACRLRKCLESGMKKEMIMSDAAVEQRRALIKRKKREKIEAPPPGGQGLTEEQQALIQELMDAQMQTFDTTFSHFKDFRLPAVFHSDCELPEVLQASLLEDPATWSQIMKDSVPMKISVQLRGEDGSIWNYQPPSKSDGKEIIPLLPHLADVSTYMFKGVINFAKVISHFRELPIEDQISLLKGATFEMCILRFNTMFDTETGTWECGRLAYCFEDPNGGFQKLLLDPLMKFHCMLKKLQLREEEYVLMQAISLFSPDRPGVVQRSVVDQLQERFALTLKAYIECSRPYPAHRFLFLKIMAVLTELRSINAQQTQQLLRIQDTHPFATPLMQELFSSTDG
# How it was run: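 Luminescent readout (One-Glo luciferase, 30 min room temperature) followed 24 hr compound treatment at 37 C of rPXR cells plated 2,000 per well and preincubated 5hr; qHTS format with compounds delivered in DMSO.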
# [14] = target: Nuclear receptor subfamily 1 group I member 2 (Homo sapiens) (UniProt O75469); assay: CYP3A4 induction through human pregnane X receptor (PXR) by small molecules, qHTS assay (AID 1346984); note: nearly all actives have a fitted effect of over 40% in size; note: potency is the fitted concentration of half-maximal effect
# How it was run: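 DPX-2 reporter cells; 24h cpd, 37C; Luciferin-IPA 3uM final x3h; One-Glo 30 min RT; lumi read.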
# [15] = target: Nuclear receptor subfamily 1 group I member 2 (Homo sapiens) (UniProt O75469); assay: Human pregnane X receptor (PXR) activation by small molecules, qHTS assay (AID 1346985); note: nearly all actives have a fitted effect of over 40% in size; note: potency is the fitted concentration of half-maximal effect
# How it was run: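 DPX-2 cells (HepG2 co-transfected with a PXR response element and a CYP3A4-promoter luciferase construct) were seeded at 2,000 per well, rested 5 hr at 37C, then exposed to DMSO-dissolved compounds for 24 hr. Activation was read as luciferase luminescence.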
# [16] = qHTS assay to identify small molecule antagonists of the thyroid receptor (TR) signaling pathway (AID 743065); note: nearly all actives have a fitted effect of over 55% in size; note: potency is the fitted concentration of half-maximal effect
# How it was run: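 Antagonism measured as loss of luciferase signal in GH3 cells stably carrying a TRE-luciferase reporter, co-treated with compound and T3 (1 nM final) for 23.5 h at 37 C. Viability was read in the same well by CellTiter-Fluor.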
# [17] = system: thyroid hormone receptor (rat, GH3 cells); assay: qHTS assay to identify small molecule agonists of the thyroid receptor (TR) signaling pathway (AID 743066; calls by dose curve)
# [18] = qHTS assay to identify small molecule antagonists of the estrogen receptor alpha (ER-alpha) signaling pathway - cell viability counter screen (AID 743074; calls by dose curve;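 note: HEK293 cells carrying ER-alpha-UAS-bla reporter stimulated with 17beta-estradiol; nearly all actives have a fitted effect of over 45% in size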; note: potency is the fitted concentration of half-maximal effect)
Compound,Potency [1],Potency [2],Potency [3],Potency [4],Potency [5],Potency [6],Potency [7],Potency [8],Potency [9],Potency [10],Potency [11],Potency [12],max activation [13] [%],Potency [14],Potency [15],Potency [16],Potency [17],Potency [18]
CCCCCCCCCCCCCCCC(=O)OC[C@@H](O)[C@H]1OC[C@H](O)[C@H]1O,inactive,inactive,inactive,inactive,inactive,inactive,inactive,inactive,inactive,inactive,inactive,inactive,2.9,inactive,inactive,,,
C=CCSSSCC=C,,inactive,inactive,29.8 µM (active),inactive,inactive,inactive,inactive,inactive,inactive,inactive,inactive,0.11,inactive,inactive,inactive,inactive,inactive
O=C(O)C1CCCN1 (stereo not given),inactive,,,,,inactive,inactive,inactive,inactive,inactive,,inactive,-0.193,inactive,inactive,inactive,inactive,
COc1cc(-c2ccc(-[n+]3nc(-c4ccccc4)nn3-c3ccc([N+](=O)[O-])cc3)c(OC)c2)ccc1-[n+]1nc(-c2ccccc2)nn1-c1ccc([N+](=O)[O-])cc1,26.6 µM (active),,,,,,26.6 µM (active),29.8 µM (active),,26.6 µM (active),,inactive,-16,inactive,inactive,29.8 µM (active),,4.25 µM (active)
CC(C)[C@@H](N)C(=O)O,,inactive,inactive,inactive,inactive,inactive,inactive,inactive,inactive,inactive,inactive,inactive,2.42,inactive,inactive,inactive,inactive,inactive
CC1C(=O)CC2C3(C)CCC2(C(C)C(=O)O)C(=O)C13 (stereo not given),inactive,inactive,inactive,inactive,,inactive,inactive,inactive,inactive,inactive,inactive,inactive,0.0537,inactive,inactive,,,inactive
OC[C@H]1OC([S-])[C@H](O)[C@@H](O)[C@@H]1O.[Au+] (stereo not given in full),10.6 µM (active),inactive,inactive,inactive,inactive,inactive,inactive,inactive,inactive,inactive,,inactive,-6.36,inactive,inactive,7.5 µM (active),,inactive
CCN(CC)CCC(=O)N1c2ccccc2Sc2ccc(C(F)(F)F)cc21,13.3 µM (active),inactive,inactive,,inactive,inactive,inactive,inactive,inactive,,inactive,inactive,-1.59,1 µM (active),6.31 µM (active),26.6 µM (active),,inactive
CC1=C(/C=C/C(C)=C/C=C/C(C)=C/C(=O)Oc2c(C)c(C)c3c(c2C)CC[C@@](C)(CCC[C@H](C)CCC[C@H](C)CCCC(C)C)O3)C(C)(C)CCC1,inactive,inactive,inactive,inactive,7.5 µM (active),inactive,,inactive,inactive,inactive,inactive,inactive,-1.27,inactive,inactive,inactive,,inactive
COc1ccc(C[C@@H](C)NC[C@H](O)c2ccc(O)c(NC=O)c2)cc1,inactive,inactive,inactive,inactive,inactive,inactive,,inactive,inactive,inactive,inactive,inactive,-1.9,inactive,inactive,,inactive,
O=C(O)c1cc(O)c2c(c1)[O][Bi][O]2,inactive,,0.012 µM [inconclusive] (active),0.0019 µM (active),inactive,inactive,inactive,inactive,,inactive,inactive,inactive,-0.194,inactive,inactive,,inactive,inactive
C[C@@H]1CCC2[C@@H](C)[C@@H](O)O[C@@H]3O[C@@]4(C)CC[C@@H]1[C@@]23OO4 (stereo not given in full),2.11 µM (active),9.52 µM [inconclusive] (active),,inactive,inactive,,,,,,,inactive,-10.7,inactive,inactive,0.75 µM (active),,inactive
C#C[C@]1(O)CC[C@H]2[C@@H]3CCC4=C/C(=N/O)CC[C@@H]4[C@H]3CC[C@@]21CC,29.8 µM (active),,0.151 µM [inconclusive] (active),0.0422 µM (active),,inactive,23.7 µM (active),,inactive,inactive,,inactive,6.76,inactive,4.47 µM (active),11.9 µM (active),,inactive
C=C1CC[C@@H]2[C@](C)(CO)[C@H](O)CC[C@@]2(C)[C@@H]1C/C=C1/C(=O)OC[C@H]1O,21.1 µM (active),inactive,inactive,inactive,,inactive,inactive,,inactive,inactive,,inactive,-5.66,inactive,inactive,23.7 µM (active),,inactive
